G9a block: G9a (human) methyltransferase inhibition | Q96KQ7 | G9a H3K9 monomethylation, AlphaScreen, 2 h | Potency, µM (highest dose often 102 µM), usual class: inhibitors | 350,000 tested, 8.8% active; further: nearly all actives have a fitted effect of over 75% in size
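AlphaScreen read-out: biotin-H3K9 peptide (500 nM) methylation by 20 nM enzyme with 20 uM SAM, 2 h at room temperature after 15 min compound preincubation; anti-monomethyl H3K9 antibody plus donor/acceptor beads, 10 min dark.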
HP1b binding inh: HP1-beta chromodomain-methylated histone interaction inhibition | Potency, µM (series often up to 114 µM), hits mostly inhibitors | P83916 | 390,000 tested, 0.56% active | AlphaScreen HP1-beta / biotin-H3K9me3 peptide binding; further: nearly all actives have a fitted effect of over 70% in size
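HP1-beta protein (50 nM final) preincubated 30 min at room temperature with biotinylated H3(1-18)K9me3 peptide (50 nM) in PBS pH 7.4, 0.01% Tween-20, then compound added for 30 min. AlphaScreen streptavidin donor/nickel chelate acceptor beads (10 ug/mL final), 30 min dark, luminescence read.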
L3MBTL1 inh: blocks human L3MBTL1 | Potency, µM (highest dose often 57.1 µM), actives largely listed as inhibitors | 230,000 tested, 0.66% active | AlphaScreen L3MBTL1–H3K9me1 peptide binding | Q9Y468; further: nearly all actives have a fitted effect of over 60% in size
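Read-out is AlphaScreen signal from streptavidin donor and nickel chelate acceptor beads (10 ug/mL final each) bridging L3MBTL1 (50 nM) and biotinylated K9-monomethylated H3(1-15) peptide (75 nM), after 30 min compound exposure at room temperature.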
BAZ2B inh: BAZ2B (human) inhibition; AlphaScreen BAZ2B-H3K14Ac peptide displacement; Potency, µM (doses to about 114 µM), actives largely listed as inhibitors; Q9UIF8; 360,000 tested, 4.4% active; further: nearly all actives have a fitted effect of over 60% in size
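Compounds, titrated to a top concentration of 110 uM, were incubated 30 min at room temperature with preformed BAZ2B/acetyl-K14 H3 peptide complex (50 nM each). Proximity signal was measured by AlphaScreen after 20 min with beads.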
JMJD2A Tudor: JMJD2A Tudor domain (human) inhibition | AlphaScreen JMJD2A-Tudor / H3K4me3 peptide binding | Potency, µM (doses to about 114 µM), actives largely listed as inhibitors | AID 504339 | O75164 | 390,000 tested, 4.4% active; further: nearly all actives have a fitted effect of over 50% in size
Large screens that a line does not name were inactive. In the library only some 11% were active in any assay of this set; here they are far more common. The call rests on the fitted dose curve; in most records, active means well fitted inhibition curve with a large enough effect; inconclusive means small, poorly fitted or top-dose-only effect; inactive means no such curve, though single readings can be large or run the other way.

CCNc1nc(NCC)n2c(SCC(=O)Nc3ccccc3[N+](=O)[O-])nnc2n1	none
CC[n+]1c(/C=C(\C)SC)sc2ccccc21	G9a block 79.4µM, BAZ2B inh 79.4µM, JMJD2A Tudor inconclusive
Cc1noc(/C=C/c2ccco2)c1S(=O)(=O)N1CCC(C(=O)Nc2ccc(F)cc2F)CC1	none (no result: L3MBTL1 inh, BAZ2B inh)
O=C1N[C@@H](Cc2cnc[nH]2)C(=O)N2CCC[C@@H]12	G9a block 20µM, BAZ2B inh inconclusive
O=[N+]([O-])c1cc(CN2CCCC2)c2cccnc2c1O	G9a block inconclusive, HP1b binding inh inconclusive, L3MBTL1 inh 4µM, BAZ2B inh 5µM, JMJD2A Tudor 13µM
COCCCNCCCOc1ccc(Cl)cc1Br	G9a block inconclusive, HP1b binding inh inconclusive, BAZ2B inh inconclusive, JMJD2A Tudor 0.89µM
CCOC(=O)C(=O)c1c(C)cc2ccccn12	none
Cc1nc2ccccc2n1C1CCN(C(=O)Nc2ccccc2)CC1	G9a block inconclusive
Cc1ccc(-c2nnc(SCC(=O)c3ccc(Cl)cc3)n2-c2ccccc2)cc1	JMJD2A Tudor inconclusive (no result: L3MBTL1 inh)
COc1cccc(CNC(=O)c2ccc(CS(=O)Cc3ccc(Cl)cc3)o2)c1 (stereo not given)	none (no result: L3MBTL1 inh)
Cc1nn(C)c(-c2n[nH]c(=S)n2-c2ccccc2)c1Cl	G9a block 3.2µM, JMJD2A Tudor 35µM
O=S(=O)(c1ccccc1)N1N=C(c2ccc(Br)cc2)CC1c1ccco1 (stereo not given)	G9a block inconclusive, JMJD2A Tudor 15.8µM (no result: L3MBTL1 inh)
CC1CCc2c(sc(NC(=O)Cc3ccccc3)c2C(=O)Nc2ccc(Cl)cc2)C1 (stereo not given)	none (no result: L3MBTL1 inh)
O=C(C1=C(O)C(=O)N(CCN2CCOCC2)C1c1cccc(F)c1)c1cc2ccccc2o1 (stereo not given)	none (no result: L3MBTL1 inh)
CC(C)c1ccc(C(N)=S)cc1	G9a block 50µM, BAZ2B inh inconclusive
Clc1ccc(C2CC(c3ccccc3)Nc3ncnn32)cc1 (stereo not given)	none
Cn1cc(Cl)c(C(=O)N/N=C/c2ccc3c4c(cccc24)CC3)n1	none (no result: L3MBTL1 inh)
CCCCCCCCCCCCC[N+](C)(C)Cc1ccccc1	none (no result: HP1b binding inh, L3MBTL1 inh, BAZ2B inh, JMJD2A Tudor)
CCN(CC)CCn1c(NCc2cccc(OC)c2)nc2ccccc21	G9a block 50µM (no result: L3MBTL1 inh)
Cc1ccc2sc(-c3ccc(NC(=O)/C=C\C(=O)O)cc3)nc2c1	G9a block 50µM (no result: L3MBTL1 inh, BAZ2B inh)
O=C(C1CCCN(Cc2ccccc2C(F)(F)F)C1)N1CCCCC1 (stereo not given)	G9a block 5µM, HP1b binding inh inconclusive, BAZ2B inh 50µM, JMJD2A Tudor 3.5µM
O=C(O)c1cn(-c2ccc(N3CCCC3)c(F)c2)c2c(F)c(F)c(F)cc2c1=O	G9a block 45µM, JMJD2A Tudor inconclusive (no result: L3MBTL1 inh)
CCC1(c2ccccc2)NC(=O)N(CC(=O)Nc2ccc(S(=O)(=O)NC3=NCCCCC3)cc2)C1=O (stereo not given)	G9a block 50µM
Cc1ccccc1C(=O)Nc1nnc(S(=O)(=O)N2CCCc3ccccc32)s1	none (no result: L3MBTL1 inh)
Cc1cccc(-c2nnc(C3CCN(S(=O)(=O)c4cccc(Cl)c4)CC3)o2)c1	G9a block 3.2µM (no result: L3MBTL1 inh)
Cc1ccc(S(=O)(=O)N2CCN(c3nc(-c4ccco4)nc4ccccc34)CC2)cc1	none (no result: G9a block, HP1b binding inh, L3MBTL1 inh, BAZ2B inh)
COc1ccc(/C(C)=N/NC(=S)NCCc2ccccc2)c(O)c1	BAZ2B inh inconclusive (no result: L3MBTL1 inh)
CC(C)n1nc(C(=O)NNC(=O)c2ccncc2)c2ccccc2c1=O	G9a block inconclusive, BAZ2B inh inconclusive
Cc1ccc(-n2c(-c3nn(C)cc3Cl)n[nH]c2=S)cc1	G9a block 3.2µM, JMJD2A Tudor 8.9µM
CCOc1cc(C2CC(=O)N3CN(C4CCCCC4)CSC3=C2C#N)ccc1O (stereo not given)	G9a block 2.2µM, HP1b binding inh inconclusive, JMJD2A Tudor 79µM
Cc1ccc(S(=O)(=O)Nn2c(C)nnc2-n2nc(C)cc2C)cc1	BAZ2B inh 71µM, JMJD2A Tudor 50µM
Oc1ccc(CN2CCCCC2)c2cccnc12	G9a block inconclusive, L3MBTL1 inh inconclusive, BAZ2B inh 3.2µM, JMJD2A Tudor 8.9µM
Cn1c(CN(O)S(=O)(=O)c2ccc(Cl)cc2)nnc1C(F)(F)F	G9a block 10µM (no result: L3MBTL1 inh)
COc1ccc(OC)c(-c2cc(C(=O)NCCCn3ccnc3)no2)c1	BAZ2B inh inconclusive, JMJD2A Tudor inconclusive
CC(=O)Nc1nonc1-c1nnc(SCc2ccccc2C)n1C	none (no result: L3MBTL1 inh)
O=C(CN1C(=O)N/C(=C\c2ccccc2OCc2ccc(C(=O)O)cc2)C1=O)Nc1ccc(F)cc1	HP1b binding inh inconclusive, BAZ2B inh 71µM (no result: L3MBTL1 inh)
COc1ccc(NC(=O)c2cc(-c3ccccc3Cl)no2)cc1	none
CCOC(=O)N1CCc2c(sc(NC(=O)CN3CCOCC3)c2C(=O)Nc2ccccc2)C1	G9a block inconclusive, BAZ2B inh inconclusive
C=CCNC(=S)N/N=C/c1cn(C)c2ccccc12	HP1b binding inh inconclusive, JMJD2A Tudor 56.2µM (no result: G9a block, L3MBTL1 inh)
CCOc1cccc(-c2c(C(=O)N/N=C/c3ccoc3)nnn2-c2nonc2N)c1	BAZ2B inh 79.4µM, JMJD2A Tudor 25.1µM (no result: L3MBTL1 inh)
Nc1c(/C=C2/C=CC(=O)C(O)=C2)c(=O)nc2sc(CC(=O)N3CCCCC3)nn12	G9a block 10µM, BAZ2B inh 10µM, JMJD2A Tudor inconclusive (no result: L3MBTL1 inh)
Clc1cccc(-c2csc(Nc3cccnc3)n2)c1	G9a block 45µM
Cc1nn(C)c(C(=O)Nc2ccc(Cl)c([N+](=O)[O-])c2)c1Cl	G9a block 16µM
Clc1ccccc1N1CCN(Cc2c[nH]c3ccccc23)CC1	HP1b binding inh inconclusive, JMJD2A Tudor 20µM (no result: G9a block, L3MBTL1 inh, BAZ2B inh)
Cc1sc2ncn(CC(=O)N(C)C3CCCCC3)c(=O)c2c1C	G9a block 39.8µM
Cc1ccnc(Nc2nc(-c3ccccc3)cs2)c1	none
O=C(Nc1ccc(Br)cc1)c1cc(S(=O)(=O)N2CCc3ccccc32)ccc1F	none (no result: L3MBTL1 inh)
